About 210 (18%) of roughly 1,200 compounds were called active. Cut-off read from the data, not from the text of the source: active = inhibition above about 30%; inactive = the rest. The list is a sample of the results.
experiment: fluorescence readout artefact check – biochemical, HTRF, uHTS, artefact control for SUMOylation inhibitor project, confirmation (AID 2069); conditions: HTRF interference counterscreen, at 35 µM, active compounds read high

Which inhibition does the source give for `O=C(NC(=S)Nc1c(Cl)ccc2nsnc12)c1ccco1` here?
The inhibition was -7.55% (inactive).

With `CC(C)CC(=O)Nc1ccc2oc(-c3cccnc3)nc2c1` as the molecule, how does the inhibition read?
The inhibition was 42.5% (active).

Which inhibition does the source give for `S=c1[nH]nc(-c2cc(-c3ccco3)[nH]n2)n1-c1cccc2ccccc12` here?
The inhibition was -16.1% (inactive).

With `Cn1cccc1/C=N/NC(=O)c1sc2cc(Cl)ccc2c1Cl` as the molecule, how does the inhibition read?
Its inhibition is 15% (inactive).

With `CCOC(=O)c1c(C)oc2c1c(C=NCCC(=O)O)c(O)c1ccccc12` as the molecule, how does the inhibition read?
The inhibition was -7.35% (inactive).

For `COc1ccc2nc3ccccc3nc2c1N`, which inhibition is on record?
The inhibition was -67.2% (inactive).

For `COc1cc(=O)n(C)c2c(OCC3OC(C)(C)OC3(C)C)cccc12` (stereo unspecified), which inhibition is on record?
The inhibition was 2.3% (inactive).

With `COCCNC(=O)CCC1CCN(Cc2ccc(-c3ccccc3)cc2)CC1` as the molecule, how does the inhibition read?
Its inhibition is 65.5% (active).

With `COc1ccc2nc(-c3ccco3)c(-c3ccco3)nc2c1` as the molecule, how does the inhibition read?
Its inhibition is 33.1% (active).

With `C/C(=N\NC(=O)c1cc(O)cc(O)c1)c1ccc(NC(=O)Cc2ccccc2)cc1` as the molecule, how does the inhibition read?
Its inhibition is 25.6% (inactive).

With `OC(COc1ccccc1)CSc1ncn[nH]1` (stereo unspecified) as the molecule, how does the inhibition read?
The inhibition was 14.6% (inactive).

With `O=C(NCc1ccccc1)Nc1cccn(Cc2ccccc2F)c1=O` as the molecule, how does the inhibition read?
The inhibition was -6.7% (inactive).

Which inhibition does the source give for `O=S(=O)(Nc1ccc(O)c2ccccc12)c1cccs1` here?
Its inhibition is -16.9% (inactive).

With `CCOC(=O)N1CCN(C2=C(NS(=O)(=O)c3ccc(NC(C)=O)cc3)C(=O)c3ccccc3C2=O)CC1` as the molecule, how does the inhibition read?
Its inhibition is -27.3% (inactive).

For `CC(=O)N1C(=S)NC(=O)/C1=C1/C(=O)N(CC(=O)Nc2cccc(C)c2)c2ccccc21`, which inhibition is on record?
Its inhibition is 4.65% (inactive).

Which inhibition does the source give for `COc1ccc2c(C)c(C(=O)NCC(C)O)oc2c1OC` (stereo unspecified) here?
The inhibition was 38% (active).

For `COc1ccc(S(=O)(=O)/N=C2/NC(=O)/C(=C\c3ccco3)S2)cc1`, which inhibition is on record?
Its inhibition is -10.3% (inactive).

For `CC1=C(C#N)C(=O)NC(=O)/C1=C/c1ccc(-c2ccc(S(N)(=O)=O)cc2)o1`, which inhibition is on record?
The inhibition was 19.2% (inactive).

With `O=C1NNC(c2ccccc2)=N/C1=C\c1ccccc1Cl` as the molecule, how does the inhibition read?
The inhibition was -7.9% (inactive).

Which inhibition does the source give for `Cn1c(-c2ccc(C=O)s2)nc2c3ccccc3c3ccccc3c21` here?
The inhibition was 22.3% (inactive).

For `O=C(NNc1cc(N2CCOCC2)nc(N2CCOCC2)n1)c1ccc([N+](=O)[O-])cc1`, which inhibition is on record?
The inhibition was 1.6% (inactive).

Which inhibition does the source give for `O=C1C=C(O)c2c(O)cccc2C1=O` here?
The inhibition was -24.9% (inactive).

With `O=C(NCc1ccccc1)Nc1cccn(Cc2ccccc2Cl)c1=O` as the molecule, how does the inhibition read?
Its inhibition is 1.3% (inactive).

For `Cc1nnc(N/N=C\c2ccc(-c3ccccc3[N+](=O)[O-])o2)n1N`, which inhibition is on record?
The inhibition was 16% (inactive).

With `N#Cc1cnn2c(-c3ccccc3)ccnc12` as the molecule, how does the inhibition read?
Its inhibition is 36.5% (active).

For `CN(C(=S)Nc1cccnc1)c1ccc(O)cc1`, which inhibition is on record?
The inhibition was 5.3% (inactive).

For `CCOC(=O)Cn1c(=NC(=O)c2sc3ccccc3c2Cl)sc2cc(S(N)(=O)=O)ccc21`, which inhibition is on record?
Its inhibition is 8.1% (inactive).

Which inhibition does the source give for `CC(=O)C1=C(O)C=C(c2ccco2)CC1c1ccco1` (stereo unspecified) here?
Its inhibition is -2.85% (inactive).

For `COc1cc(/C=C2\C(=O)N(c3ccc(S(N)(=O)=O)cc3)N=C2C)ccc1OC(=O)c1ccco1`, which inhibition is on record?
The inhibition was 19.1% (inactive).

Which inhibition does the source give for `O=C(O)c1cc(-c2ccco2)nn1-c1ccc(Cl)cc1` here?
Its inhibition is 1.75% (inactive).

For `Cc1ccc(S(=O)(=O)C(C#N)c2nc3ccccc3nc2N2CCCC2)cc1C` (stereo unspecified), which inhibition is on record?
The inhibition was -3.55% (inactive).

Which inhibition does the source give for `CN(C)c1cc(N/N=C\c2ccccc2)nc(N(C)C)n1` here?
Its inhibition is 22.4% (inactive).

For `O=C1N/C(=N/N=C/c2ccccc2O)SC1Cc1ccc(F)cc1` (stereo unspecified), which inhibition is on record?
Its inhibition is 64% (active).

Which inhibition does the source give for `O=C(NCc1ccco1)Nc1ccc2snnc2c1` here?
Its inhibition is 38.8% (active).

With `CC(=O)c1ccc(-c2ccc(/C=C(/Sc3n[nH]c(C)n3)C(=O)O)o2)cc1` as the molecule, how does the inhibition read?
Its inhibition is -9.75% (inactive).

Which inhibition does the source give for `O=C(NCCNc1ccc2ccccc2c1)c1cccn2c(=O)c3sccc3nc12` here?
Its inhibition is 5.05% (inactive).

Which inhibition does the source give for `Cc1ccc(-c2nc3ccccc3o2)cc1NC(=O)c1ccc2c(c1)OCO2` here?
The inhibition was 16.6% (inactive).

Which inhibition does the source give for `CC1CCCN(c2nc3ccccc3nc2C(C#N)S(=O)(=O)c2ccccc2)C1` (stereo unspecified) here?
Its inhibition is 11.8% (inactive).

For `CCCc1cc(=O)oc2cc(OCC(=O)Nc3ccc(S(N)(=O)=O)cc3)ccc12`, which inhibition is on record?
Its inhibition is 21.4% (inactive).

Which inhibition does the source give for `O=C(O)c1ccc(N2N=C(c3ccccc3)CC2c2ccccc2)cc1` (stereo unspecified) here?
The inhibition was 60.1% (active).

For `COc1cccc(C(=O)Nc2cccc(C(=O)NC3=NN(c4c(Cl)cc(Cl)cc4Cl)C(=O)C3)c2)c1`, which inhibition is on record?
Its inhibition is -11.8% (inactive).

Which inhibition does the source give for `Nc1ccc2oc(-c3cccs3)nc2c1` here?
Its inhibition is 37.1% (active).

Which inhibition does the source give for `CCOC(=O)c1c2ccc(OCC(=O)NN)cc2n2ccccc12` here?
The inhibition was 29.6% (inactive).

For `COc1ccc(C(=O)N2CCC(O)(c3ccc(F)cc3)CC2)cc1OC`, which inhibition is on record?
Its inhibition is 39% (active).

With `O=[N+]([O-])c1ccc(-c2ccc(C=Nc3cccc4ccccc34)o2)cc1` as the molecule, how does the inhibition read?
The inhibition was 11.9% (inactive).

For `COc1cc(/C=C2\C(=O)N(CCC#N)N=C2C)c(Br)cc1OC(C)C`, which inhibition is on record?
The inhibition was -5.4% (inactive).
